Source: ChEMBL document CHEMBL1201862, “PubChem BioAssay data set” (2004)
Results with a measured potency or affinity are listed apart.

Molecular target: T1, fMet-Leu-Phe receptor (Homo sapiens) (UniProt P21462)
T1 sequence (whole entry): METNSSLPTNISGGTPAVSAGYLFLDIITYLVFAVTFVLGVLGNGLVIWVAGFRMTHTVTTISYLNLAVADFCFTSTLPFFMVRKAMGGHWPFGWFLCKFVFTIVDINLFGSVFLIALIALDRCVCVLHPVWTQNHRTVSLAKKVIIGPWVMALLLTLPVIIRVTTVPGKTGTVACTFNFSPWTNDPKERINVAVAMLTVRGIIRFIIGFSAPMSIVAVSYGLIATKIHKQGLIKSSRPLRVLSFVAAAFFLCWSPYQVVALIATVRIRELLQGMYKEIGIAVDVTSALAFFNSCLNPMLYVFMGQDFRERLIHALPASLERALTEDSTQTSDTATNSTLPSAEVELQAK
Assay: human FPR1 ligand displacement potency – cell-based, flow cytometry, Ki from IC50, dose response (AID 724); call rule not given here
Assay type: functional

| Compound | KI MICROM |
| --- | --- |
| O=C1CC(c2ccccc2C(F)(F)F)C2=C(CC(c3cccs3)CC2=O)N1 (stereo not given) | > 44.3 µM (inactive) |
| COc1cccc(/C=C2/C(=O)NN(c3ccc(C)cc3)C2=O)c1 | > 44.3 µM (inactive) |
| Cc1[nH]c2c(-c3ccc(Cl)cc3)c(C(F)(F)F)nn2c(=O)c1Cc1ccccc1 | 2.5 µM (active) |
| CC(C)C(=O)N(Cc1ccco1)S(=O)(=O)c1cccc2cccnc12 | > 44.3 µM (inactive) |
| COCCN1C(=O)C(O)=C(C(=O)c2ccccc2)C1c1ccccc1OC (stereo not given) | 12.4 µM (inactive) |
| Cc1sc2c(c1C)c(=O)n(Cc1ccccc1)c(=O)n2Cc1ccccc1F | > 44.3 µM (inactive) |
| COc1ccccc1-c1c(C(F)(F)F)oc2cc(OC(=O)c3ccco3)ccc2c1=O | 1.1 µM (active) |
| O=C(Oc1ccc2c(=O)c(-c3ccccc3Cl)c(C(F)(F)F)oc2c1)c1cccs1 | 1.1 µM (active) |
| Cc1cccc(C2CC(=O)NC3=C2C(=O)CC(c2cccs2)C3)c1 (stereo not given) | > 44.3 µM (inactive) |
| COc1ccc(OC)c(CNC(=O)Cn2c(=O)sc3ccccc32)c1 | > 44.3 µM (inactive) |
| COc1ccc(-c2c(C(F)(F)F)oc3cc(OC(=O)c4cccnc4)ccc3c2=O)cc1OC | 8.9 µM (active) |
| COc1ccc(-c2c(C(F)(F)F)oc3cc(OC(=O)c4ccco4)ccc3c2=O)cc1OC | 3.3 µM (active) |
| CCCC(=O)N(Cc1ccco1)S(=O)(=O)c1cccc2cccnc12 | > 44.3 µM (inactive) |
| COc1cccc(-c2ccnc3[nH]n(-c4ccccc4)c(=O)c23)c1 | > 44.3 µM (inactive) |
| Cc1cccc(C)c1NC(=O)C(NC(=O)Cc1cccs1)c1ccccc1 (stereo not given) | > 44.3 µM (inactive) |
| O=C(Oc1ccc2c(=O)c(Oc3ccccc3Br)c(C(F)(F)F)oc2c1)c1cccs1 | > 44.3 µM (inactive) |
| CCC(C)(C(=O)NC1CCCCC1)N(Cc1cccs1)C(C)=O (stereo not given) | > 44.3 µM (inactive) |
| COc1ccc(C2C(C(=O)N3CCCC(C)C3)c3ccccc3C(=O)N2C)cc1 (stereo not given) | > 44.3 µM (inactive) |
| CCc1cc2c(=O)c(-c3nc4ccccc4n3C)c(C)oc2cc1OC(C)=O | 0.3 µM (active) |
| COc1ccc(-c2c(C)nn3c(=O)c4c([nH]c23)CCCC4)cc1 | > 44.3 µM (inactive) |
